# Cycloheximide cs: counter-screen for Shiga toxin inhibitors: cycloheximide protein synthesis inhibition; cell reporter, cycloheximide protein synthesis inhibition counterscreen; max response, %; 300,000 tested, 12% active; in the data active means max response mostly above about 13%, no sharp cut-off; inactive means mostly below about 14%; further: read at 38.3 µM for the half of the compounds with a filed dose; 0% is about no effect
# LmPK inhibitor: inhibitors of Leishmania mexicana pyruvate kinase; Q27686; purified LmPK, Kinase-Glo ATP luminescence, 1 h; Potency, µM (highest dose often 57.5 µM), for the others: at the highest dose activity change, negative = inhibition, most hits filed as inhibitors; 290,000 tested, 0.37% active; AID 1721; further: potency means the concentration at half of the fitted maximal effect; on the % scale 0 is the no-effect control and ±100 the full control effect
#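 Purified LmPK (0.1 nM) converted ADP (0.1 mM) to ATP with PEP (0.5 mM) in imidazole buffer pH 7.2 with KCl and MgCl2, 1 h at room temperature. ATP was read by Kinase-Glo luminescence; data normalized to uninhibited and no-enzyme controls.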
# Tb PYK inh: inhibitors of Trypanosoma brucei pyruvate kinase. Q57TT1. TbPYK enzyme, Kinase-Glo Plus ATP luminescence, 45 min. Potency, µM (top dose mostly 76.8 µM), for the others: top-dose activity, negative = inhibition, hits mostly inhibitors. 410,000 tested, 0.12% active. AID 624173; further: potency means the concentration at half of the fitted maximal effect; on the % scale 0 is the no-effect control and ±100 the full control effect; nearly all actives have a fitted effect of over 50% in size
#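 T. brucei PYK with substrate was exposed to pin-transferred compounds across a concentration series, then started with 130 uM ADP (final). After 45 min at room temperature, Kinase-Glo Plus luminescence was read, normalized and curve-fitted.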
# RE007 growth inh: less growth of the S. pombe RE007 Vpr strain. 360,000 tested, 0.21% active. AID 651644. Potency, µM (doses to about 92.2 µM), for the others: top-dose activity change, negative = less growth, hits mostly inhibitors. S. pombe RE007 Vpr strain, BacTiter-Glo ATP luminescence, 24 h; active means well fitted falling curve with a large enough effect; inconclusive means small, poorly fitted or top-dose-only effect; inactive means no such curve, though single readings can be large or run the other way; further: potency means the concentration at half of the fitted maximal effect; on the % scale 0 is the no-effect control and ±100 the full control effect; nearly all actives have a fitted effect of over 50% in size
#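 Fission yeast RE007 carrying one integrated HIV-1 vpr copy, seeded at OD 0.01 in PMG+AL medium with 23 nL pinned compound. Grown 24 h at 30 degrees; viability read by BacTiter-Glo luminescence after 5 min.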
# Shiga toxin inh: blocks Shiga toxin action in Vero cells; 290,000 tested, 9.2% active; inhibition, % at 38.7 µM; Vero cells, Shiga toxin protein synthesis inhibition reporter; in the data active means inhibition mostly above about 28%, no sharp cut-off; inactive means mostly below about 43%; further: 0% is about no effect
# FBPA Giardia inh: Giardia lamblia aldolase inhibition. purified Giardia FBPA. Potency, µM (doses to about 59.6 µM), for the others: at the top dose activity, negative = inhibition, usual class: inhibitors. 290,000 tested, 0.71% active. AID 2451; further: potency means the concentration at half of the fitted maximal effect; on the % scale 0 is the no-effect control and ±100 the full control effect; nearly all actives have a fitted effect of over 55% in size
# Target sequence (A8B2U2 whole entry, looked up): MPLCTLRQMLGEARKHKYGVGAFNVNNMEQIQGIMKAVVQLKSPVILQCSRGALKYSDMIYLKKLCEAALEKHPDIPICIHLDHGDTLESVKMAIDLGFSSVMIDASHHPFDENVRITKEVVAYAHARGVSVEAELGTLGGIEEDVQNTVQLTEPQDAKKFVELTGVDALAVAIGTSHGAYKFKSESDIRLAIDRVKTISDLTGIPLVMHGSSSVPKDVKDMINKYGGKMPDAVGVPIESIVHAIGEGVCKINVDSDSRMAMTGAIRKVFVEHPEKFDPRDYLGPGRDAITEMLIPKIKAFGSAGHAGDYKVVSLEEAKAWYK
#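 Giardia FBPA (40 nM reagent) was preincubated 10 min at RT with compound (up to 57.5 uM final), then substrate plus GAPDH/TPI/NAD/arsenate coupling system with diaphorase/resazurin was added; resorufin fluorescence (525/598 nm) was read after 20 min.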
# * hit, by the source's call; ? = inconclusive; · = no result shown; [ ] = dose if it differs, or a comment. This excerpt belongs to a sample that is enriched for hits. Unless noted, the call rests on the fitted dose curve; in most records, active means well fitted curve in the direction sought with a large enough effect; inconclusive means small, poorly fitted or top-dose-only effect, or another doubt; inactive means no such curve, though single readings can be large; an effect the other way counts as inactive or inconclusive.
SMILES,Cycloheximide cs,LmPK inhibitor,Tb PYK inh,RE007 growth inh,Shiga toxin inh,FBPA Giardia inh
Cc1nccn1CC(=O)N/N=C/c1cc(Br)cs1,0,-2%,-1%,10%,4,1%
CCOC(=O)CNC(=O)CSc1nc(-c2cccc(C)c2)ns1,11,7%,-18%,11%,26,1%
COc1cc(CNc2ccc3[nH]c(=O)[nH]c3c2)cc(Cl)c1OCc1ccc(F)cc1,·,·,-3%,·,·,·
O=C(O)c1ccc(N=Nc2c(O)[nH]c3cc(Cl)ccc23)cc1,36*,3%,-4%,12%,67*,-5%
O=C(c1cccs1)N1CCN(c2ccc(Cl)cc2)CC1,22*,3%,-11%,?,20,4%
CC1CC(C)CC(C)C(O)C(C#N)=CC=CCC(C2CCCC2C(=O)O)OC(=O)CC(O)C(C)C1 (configuration not stated),·,·,-2%,6.3µM*,·,·
CC(C)NC(=O)c1ccc(-c2ccccc2C(F)(F)F)o1,44*,5%,-3%,5%,93*,0%
Cc1ccc(NC(=S)NC(=O)/C=C/c2ccco2)c(O)c1,60*,-3%,2%,-18%,68,-28%
Cc1cc2nc(-c3cccc(NC(=O)c4ccc(Br)o4)c3)oc2cc1C,41*,-3%,1%,0%,80,2%
CS(=O)(=O)c1cccc(C(=O)Nc2ccc(-c3nc4ccccc4[nH]3)cc2)c1,24,3%,3%,-6%,6,-3%
COc1ccc(S(=O)(=O)NCCS(=O)(=O)N2CCN(c3ccccc3)CC2)cc1OC,·,·,3%,·,·,·
CCCCCCC(=O)N1C/C=C\C(c2ccc(OC)cc2)N(Cc2ccc(F)cc2)C(=O)C1Cc1ccccc1 (configuration not stated),12,·,·,·,17,-5%
COc1ccc(C(=O)/C=C/c2ccccc2OC)c(OC(=O)c2ccc([N+](=O)[O-])cc2)c1,·,·,0%,5%,·,·
COc1cc2c(cc1NC(=O)CCCN1C(=O)CCC1=O)oc1ccccc12,36*,7%,-4%,0%,79*,-1%
CCOC(=O)c1ccc(NC(=O)c2cc3sccc3n2Cc2ccc(Cl)cc2)cc1,·,·,-1%,·,·,·
O=C(N/N=C/c1cccs1)c1ccc2c(c1)OCO2,25*,-11%,-11%,-2%,34,5%
c1cnc(N2CCN(c3ncnc4c3oc3ccccc34)CC2)nc1,-2,0%,·,·,11,0%
Cc1nn(-c2ccccc2)c(Cl)c1/C=N/Nc1nc2ccccc2[nH]1,39*,-25%,-7%,-5%,146*,3%
COc1ccc(NC(=O)c2cnc3sccn3c2=O)cc1,27*,-10%,2%,18%,43*,-1%
Cc1ccc(Nc2c(-c3c[nH]c4ccccc34)nc3cc(C)ccn23)cc1,·,·,-12%,·,·,·
C/C(=N\NC(=O)c1ccc([N+](=O)[O-])cc1Cl)c1ccccc1,32*,4%,-11%,0%,56*,1%
O=C(Nc1ccc(CN2CCOCC2)cc1)c1cccc(-c2cc3ccccc3oc2=O)c1,9,1%,-3%,-12%,32,4%
CO[C@@H]1COC(=O)[C@H]2CCCN2C(=O)C/C=C\[C@@H](C)[C@H](OC)COC(=O)[C@H]2CCCN2C(=O)C/C=C\[C@H]1C,·,·,·,·,·,1%[12.9 µM]
COc1ccc(-c2coc3cc(OC)cc(OC)c3c2=O)cc1,34*,-3%,9%,-21%,49*,0%
Cc1ccc(Cl)cc1-n1c(CCC(=O)O)ccc1-c1cccs1,·,·,-12%,·,·,·
SMILES,Cycloheximide cs,LmPK inhibitor,Tb PYK inh,RE007 growth inh,Shiga toxin inh,FBPA Giardia inh
CC1CCC(NC(=O)c2ccc3c(c2)N(Cc2cccc(F)c2)C(=O)c2ccccc2S3)CC1 (configuration not stated),·,·,4%,·,·,·
CCOc1ccc(Nc2oc(-c3ccc(Cl)cc3)nc2C#N)cc1,9.8*,-2%,0%,-7%,34,0%
CC(=O)Oc1ccc2c(=O)c(-c3ccccc3)coc2c1,38*,-13%,-7%,9%,80*,4%
Cc1ccc(C(=O)Nc2ccc(Cc3ccncc3)cc2)cc1[N+](=O)[O-],0,9%,0%,4%,-18,-6%
O=C(Nc1ccc(F)cc1)c1ccc(C(=O)N2CCOCC2)cc1,·,·,-8%,3%,·,·
[N-]=[N+]=NCC1OC(n2cnc3c(=O)[nH]c(N)nc32)C(O)C1O (configuration not stated),·,·,·,·,·,-1%
COc1ccc(CNC(=O)c2cc3c(=O)n(Cc4ccco4)ccc3nc2C)c(OC)c1,·,·,1%,·,·,·
CCCS(=O)(=O)c1c(S(=O)(=O)CCC)c2cc(C(C)(C)C)ccn2c1C(=O)c1ccc(C)cc1,·,·,0%,·,·,·
CN(C)CCN(C(=O)c1ccc2c(c1)CCCC2)c1nc2cc3c(cc2s1)OCCO3,-3,-10%,-2%,5%,-20,·
COc1ccc2cc(-c3cc(C(=O)OCC(=O)NC4CCS(=O)(=O)C4)c4ccccc4n3)ccc2c1 (configuration not stated),26*,-11%,2%,0%,30,-2%
COc1ccc(N=Cc2c(O)n(Cc3ccccc3)c(=S)[nH]c2=O)c(OC)c1,17*,1%,-8%,-2%,29*,-3%
Cn1nc(C(F)(F)F)cc1-c1ccc(S(N)(=O)=O)s1,38*,2%,5%,5%,68*,2%
O=c1oc2c(O)cccc2cc1-c1nc2ccccc2[nH]1,47*,?,2%,-11%,69*,10%
COc1ccc(CNC(=O)c2ccc(Cn3c(=O)c4cccn4c4cccnc43)cc2)c(OC)c1,·,·,0%,·,·,·
Cc1ccc(NC(=O)C2C3C=CC(O3)C2C(=O)O)cc1C (configuration not stated),52*,3%,4%,-18%,·,-3%
COc1ccc(N2C(=O)C3CC(C)=C(C)CC3C2=O)c(OC)c1 (configuration not stated),-3,-3%,-1%,-6%,-9,6%
Cc1cccc(NC(=O)NCCc2ccc(Cl)cc2)c1,14,4%,3%,10%,17,2%
COc1cc(/C=C2\CCOC2=O)cc(OC)c1OC,2,-1%,-7%,0%,-10,-12%
Cc1ccccc1-c1nc2cc(NC(=O)C3CC3)ccc2o1,43*,-9%,-6%,-13%,109*,4%
O=C(Nc1c(O)c2ccccc2oc1=O)c1cccc(F)c1,·,·,0%,·,·,·
O=C(CCN1CCN(c2ccccc2F)CC1)c1ccc(Br)cc1,2,-7%,-14%,32µM*,8,-2%

# Bioassay records (PubChem)
